From PubChem BioAssay (EPA / NIEHS)
Calls of active or inactive are those of the source. The calls were made as follows: active = hit-call score of the fitted dose curve at least 0.9, where 1 is the maximum; inactive = score below 0.9.

read-out: Basic fibroblast growth factor (bFGF), FGF2 (gene 2247); assay: BSK_MyoF_bFGF: BioMAP Diversity Plus: MyoF Assay for Basic fibroblast growth factor (bFGF) Biomarker Activity (AID 2284246); settings: primary human lung fibroblasts
Procedure, shortened: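 In this multiplexed cell system, lung fibroblasts (human primary) receive test chemical for 24 h before ELISA detection of bFGF; DMSO defines baseline and the analysis direction is positive.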

SMILES	outcome	AC50
O=C1OC2(c3ccc(O)cc3Oc3cc(O)ccc32)c2ccccc21	inactive	–
CC=CC(=O)C1=C(C)C=CCC1(C)C	inactive	–
c1ccc(Sc2ccccc2)cc1	–	31.9 µM (active)
O=C(O)C(F)(F)OC(F)(F)C(F)(F)OC(F)(F)C(F)(F)C(F)(F)C(F)(F)F	inactive	–
CCCCCCCC1CCCC1=O (stereo not given)	inactive	–
CCC(=O)OCC=Cc1ccccc1	inactive	–
CC(C)Cc1ccc(C(C)C(=O)O)cc1 (stereo not given)	inactive	–
CC(=O)CCC=C(C)CCC=C(C)C	inactive	–
CCOC(=O)C=Cc1ccccc1	inactive	–
C=C1CC/C=C(\C)CC[C@@H]2[C@@H]1CC2(C)C	–	34.7 µM (active)
O=S1(=O)CC(Cl)(Cl)C(Cl)(Cl)C1	–	2.06 µM (active)
CCCCCCCCCCCCS	–	29 µM (active)
OCC(F)(OC(F)(F)C(F)(OC(F)(F)C(F)(F)C(F)(F)F)C(F)(F)F)C(F)(F)F (stereo not given)	inactive	–
CC(C)(C)c1cccc(O)c1	inactive	–
CC(=O)OCC=C(C)CCC=C(C)CCC=C(C)C	inactive	–
O=C(O)C(F)(F)C(F)(F)C(F)(F)C(F)(F)C(F)(F)C(F)(F)C(F)(F)C(F)F	inactive	–
NC(=O)c1c(Cl)cccc1Cl	inactive	–
C=C(C)C(=O)OCCC(F)(F)C(F)(F)C(F)(F)C(F)(F)C(F)(F)C(F)(F)C(F)(F)C(F)(F)F	inactive	–
Nc1ccc(N)c([N+](=O)[O-])c1	inactive	–
COc1ccccc1NC(=O)CC(C)=O	inactive	–
CC1=CC(C)C(C=O)C(C)C1 (stereo not given) (tested in a mixture with another compound)	inactive	–
c1ccc2c(c1)-c1ccc3ccc4cccc5cc-2c1c3c45	inactive	–
CC(=O)OC(C)(C)C1CC=C(C)CC1 (stereo not given)	inactive	–
CC1(C)[C@H](C=C(Cl)Cl)[C@H]1C(=O)OCc1cccc(Oc2ccccc2)c1	inactive	–
O=S(=O)(O)C(F)(F)C(F)(F)OC(F)(F)C(F)(F)F	inactive	–
CCCCCCCCCC(=O)OCC	inactive	–
CCOC(=O)CCCCCCCCC(=O)OCC	inactive	–
C=C(F)C(=O)OC(C(F)(F)F)C(F)(F)F	inactive	–
OCCN1CCOCC1	inactive	–
C=CC(=O)OCC(CO)(COC(=O)C=C)COC(=O)C=C	–	1.62 µM (active)
